Screens deposited in PubChem BioAssay by National Center for Advancing Translational Sciences (NCATS).
GBA mod: alters purified human glucocerebrosidase activity. 48,000 compounds, 1.1% hits. P04062. AID 360. Potency, µM. purified enzyme, resorufin glucoside fluorescence (screen aimed at inhibitors), 20 min; in the data active = potency below about 15 µM; inconclusive = mostly about 16 µM to 33 µM;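 also: the screen sought inhibitors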
Target sequence (P04062 whole entry, looked up): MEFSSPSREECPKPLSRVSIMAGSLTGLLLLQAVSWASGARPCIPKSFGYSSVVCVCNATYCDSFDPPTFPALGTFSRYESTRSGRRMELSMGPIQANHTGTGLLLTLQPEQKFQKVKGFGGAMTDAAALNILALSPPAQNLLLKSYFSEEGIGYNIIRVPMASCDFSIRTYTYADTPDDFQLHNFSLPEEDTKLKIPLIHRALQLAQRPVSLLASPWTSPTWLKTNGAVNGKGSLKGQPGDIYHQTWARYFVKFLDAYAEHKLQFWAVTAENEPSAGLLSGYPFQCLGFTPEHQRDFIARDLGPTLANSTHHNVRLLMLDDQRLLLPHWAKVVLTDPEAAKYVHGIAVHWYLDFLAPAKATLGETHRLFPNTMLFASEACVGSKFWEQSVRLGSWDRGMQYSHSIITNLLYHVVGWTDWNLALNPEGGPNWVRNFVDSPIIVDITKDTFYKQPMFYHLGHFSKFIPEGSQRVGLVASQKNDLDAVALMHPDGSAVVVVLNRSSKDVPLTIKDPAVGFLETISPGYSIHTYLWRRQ
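Normal human glucocerebrosidase (0.2 nM final) was assayed with resorufin β-D-glucopyranoside (30 uM final) in 50mM citric acid/KH2PO4, 10mM sodium taurocholate, 0.01% tween-20, pH 5.9. Compounds were titrated; fluorescence (Ex 548, Em 600) read after 20 min at RT.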
Bst PK mod: pyruvate kinase (B. stearothermophilus) modulation; Potency, µM; 51,000 compounds, 1.2% hits; purified pyruvate kinase, luminescence ATP production; ribose 5-phosphate activator present at AC10; in the data active = potency below about 11 µM; inconclusive = mostly about 12 µM to 25 µM;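 the screen sought inhibitors and activators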;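 also: scaled between full activation by ribose 5 phosphate and full inhibition by luteolin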
Luciferase inh: firefly luciferase inhibition; P08659; Potency, µM (doses to about 57.1 µM), for the others: at the highest dose activity change, negative = inhibition, hits mostly inhibitors; 72,000 compounds, 2.2% hits; purified firefly luciferase, luminescence, 8 min; active = well fitted inhibition curve with a large enough effect; inconclusive = small, poorly fitted or top-dose-only effect; also: % is scaled to controls: 0 for no effect and ±100 for the full control effect; nearly all actives have a fitted effect of over 40% in size
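Compounds were tested as concentration series (qHTS) against purified P. pyralis luciferase with luciferin and 10 uM ATP in 50 mM imidazole pH 7.2, 50 mM KCl, 7 mM MgCl2, 0.01% Tween 20, 0.05% BSA. Luminescence was read after 8 min at ambient temperature.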
Active calls of the source: *; i = inactive; ? = inconclusive; · = no result shown; [ ] = remark or other dose. Hits are enriched below; roughly 3.2% of the tested compounds scored in any of these assays. Potency is read from the fitted curve at half-maximal effect.

SMILES	GBA mod	Bst PK mod	Luciferase inh
CN1C(=O)CSc2ccc(NC(=O)N3CCN(c4ccccn4)CC3)cc21	?	>57	-4%
CN[C@H](CC(=O)O)C(=O)O	·	·	0%
CCC(=O)N(Cc1ccco1)c1nc(-c2ccccc2)cs1	>77	>57	2%
CC1=C(C(=O)O)N2C(=O)[C@@H](NC(=O)[C@@H](N)C3=CCC=CC3)[C@@H]2SC1	·	·	0%
N[C@@H](CSc1nc2ccccn2c1[N+](=O)[O-])C(=O)O	·	·	3%[11.4 µM]
Cc1cc(C(=O)Cn2nnc3ccccc3c2=O)c(C)n1Cc1cccs1	>77	5.7*	6.3µM*
CCOC(=O)c1ccc(Nc2cc(C)nc(N3CCOCC3)n2)cc1	8.5*	1.5*	0%
Cc1cc(C(=O)CN2C(=O)c3ccccc3C2=O)c(C)n1Cc1cccs1	>77	11*	7.9µM*
Cc1cn2nc(N)c3ccccc3c2n1	>77	8.8*	-3%
CC(C)NCC[C@@H](O)c1cc2ccccc2o1	·	·	3%[11.4 µM]
CCOC(=O)N1CCN(C(=O)CSc2nnc(-c3ccc(C)c(C)c3)o2)CC1	·	·	-10%
Cc1ccc(N=Nc2c(O)c3ccccc3[nH]c2=O)c(S(=O)(=O)N(C)C)c1	·	·	3.2µM*
CCN1CCC[C@@H]1CNC(=O)c1c(O)c(Cl)cc(Cl)c1OC	·	·	1%
O=C(O)CCCC(=O)Nc1cccc(-c2nc3ccccc3[nH]2)c1	>77	·	20µM*
Cn1nnc(NC(=O)c2ccc(C(C)(C)C)cc2)n1	·	?	10µM*
CC(C)CN1C(=O)c2ccc(C(=O)Nc3nccs3)cc2C1=O	·	·	13µM*
COc1ccc(C(=O)/C=C/Nc2cc(C)on2)cc1	·	·	3.2µM*
CN(C)CCCCN1CCc2c(n(C)c3ccccc23)C1=O	·	·	2%[11.4 µM]
Cc1noc(C)c1C(=O)N1CCC[C@@]2(CCN(C(=O)Nc3cccc(F)c3)C2)C1	·	·	-1%[11.4 µM]
COc1ccc2nc(SCC(N)=O)[nH]c2c1	>77	>57	0%
O=C(O)NCC1CCCCC1 (tested in a mixture with another compound)	·	·	0%[11.4 µM]
C=C1C=C(Br)C2(OCCCO2)[C@H]2OC12 (stereo partly drawn)	·	·	2%[11.4 µM]
O=C(CSc1nnc(SCc2ccc(Cl)cc2)s1)N1CCOCC1	>77	·	13µM*
Cc1noc(C)c1COC(=O)c1ccc(-c2nc3ccccc3s2)s1	?	>57	8%
Cc1cc(C(=O)NCCCn2ccnc2)sc1-c1ccccc1	11*	>57	-4%
SMILES	GBA mod	Bst PK mod	Luciferase inh
CC(C)(C)N1C(=O)[C@H]2[C@H]3[C@H](O)[C@H](O)C/C(=N/OCc4ccccc4)[C@@H]3CC[C@@H]2C1=O	·	·	2%[11.4 µM]
C(=N\n1cnnc1)/c1cccc2ccccc12	14*	>57	0%
C[N+](C)(C)c1ncnc2c1ncn2[C@@H]1CCCCO1	·	·	4%[11.4 µM]
O=c1c(-c2ccccc2)nc2cnc(N3CCNCC3)nc2n1C1CC1	·	·	0%[11.4 µM]
O=S(=O)(c1ccccc1)N1CCC[C@@]2(CCN(Cc3ccccc3)C2)C1	·	·	1%[11.4 µM]
O=C(CC(Nc1ccccc1)C(=O)O)c1ccccc1 (stereo not drawn)	>77	10*	13µM*
CCNc1ncc2nc(-c3cc(F)cc(F)c3)c(=O)n(Cc3ccc(F)cc3)c2n1	·	·	0%[11.4 µM]
COCc1cc(C)nc2sc(C(=O)Nc3nccs3)c(N)c12	·	·	-13%
COc1ccc(-c2cc(C(=O)N3CCN(c4ccccn4)CC3)c3ccccc3n2)cc1	>77	2.2*	1.3µM*
NC(N)=NC[C@@H]1CCCCCCN1	·	·	4%[11.4 µM]
FC(F)(F)c1cccc(OCCOCCn2cncn2)c1	>77	>57	0%
O=S(=O)(c1ccc(F)c2ccccc12)N1CCCCC1	>77	2.9*	1%
NC(=O)N[C@H]1NC(=O)NC1=O	·	·	-2%[25.5 µM]
Cc1cc(C)nc(N(C#N)CC(=O)N2CCC(C(N)=O)CC2)n1	·	?	7.9µM*
COc1nc(-c2ccccc2)ccc1-c1noc(-c2cccs2)n1	i	>57	-2%
COc1ccccc1-c1ccc2ncnc(N(C)Cc3ccco3)c2c1	·	·	-2%[2.29 µM]
O=C(Nc1cccnc1)c1ccc(NC(=O)c2ccco2)cc1	?	>57	0%
C=CCOc1ccc(C2N3CC4(C)CN2CC(CCC)(C3)C4=O)cc1 (stereo not drawn)	4.8*	>57	0%
CCN(CC)c1ccc(NC(=O)c2ccco2)cc1	>77	?	10µM*
CC(C)(C)c1ccc(-c2noc(CCC(N)=O)n2)cc1	>77	i	13µM*
COc1cccc(OCC(=O)Nc2c(C(=O)Nc3ccc(OC)cc3OC)oc3ccccc23)c1	·	·	-21%
COc1ccc(OC)c(C(=O)Cn2nnc3ccccc3c2=O)c1	>77	>57	2%
Cc1ccc(N2C(=O)c3ccc(N)cc3C2=O)cc1C	>77	·	-23%
O=C(Nc1cccc(-c2cn3cccnc3n2)c1)c1ccco1	·	·	-16%
CCOC(=O)c1c(C)n(C)c2ccc(O)c(S(=O)(=O)c3ccccc3)c12	·	10*	-2%[25.5 µM]
SMILES	GBA mod	Bst PK mod	Luciferase inh
CCCCC[C@@H](O)[C@@H]1C(=O)O[C@@H](C)[C@@H](O)\C=C/C=C\C=C/C=C\C=C(\C)[C@H](O)C[C@H](O)C[C@H](O)C[C@H](O)C[C@H](O)C[C@H](O)C[C@@H]1O	·	·	2%[11.4 µM]
COc1ccc(S(=O)(=O)N2CCCC(C(=O)Nc3ccc(OC)c(OC)c3)C2)cc1 (stereo not drawn)	>77	>57	2%
Cc1ccc(-c2cc(C(F)(F)F)n3ncc(C(=O)N4CCN(C)CC4)c3n2)cc1	·	·	-1%
CCC(=O)Oc1ccc(C(CC)C(CC)c2ccc(OC(=O)CC)cc2)cc1 (stereo not drawn)	·	>26	0%[25.5 µM]
O=C1OCCN1/N=C\c1ccc([N+](=O)[O-])o1	·	·	1%[25.5 µM]
CN(C)c1nc(Nc2ccc(Cl)cc2)nc(OCC#N)n1	>77	1.7*	2%
Cn1c(=O)c2c(nc(NCc3ccco3)n2Cc2ccc(Cl)cc2Cl)n(C)c1=O	·	>26	1%[25.5 µM]
CC1=CC(C)(C)Nc2ccc(CSc3ccccc3)cc21	·	·	1%[11.4 µM]
Cc1cc(N2CCCN(C)CC2)nc2cc(Cl)ccc12	·	·	-2%
COCCN1C(=O)c2ccc(C(=O)Nc3nccs3)cc2C1=O	>77	·	-28%
Clc1ccc(Nc2nc(NCCN3CCOCC3)nc(N3CCOCC3)n2)cc1	·	·	-2%
C[C@@H](N)/C(N)=N/O	·	·	1%[11.4 µM]
O=C(Nc1cccc(C(F)(F)F)c1)C1CCCN1S(=O)(=O)c1cccc2cccnc12 (stereo not drawn)	>77	8.3*	2%
COC(=O)[C@@H]1CC[C@H](C)[C@@H](c2ccc(C)cc2)N1C(=O)c1ccc(/C=N\OC[C@@H](O)[C@H]2O[C@H]3OC(C)(C)O[C@H]3[C@@H]2O)cc1	·	·	0%[11.4 µM]
COc1ccc(-n2c(=O)c(-c3cccc(Cl)c3)nc3cncnc32)cc1	·	·	-4%[11.4 µM]
NC(=O)c1cnn2c(C(F)(F)F)cc(-c3ccccc3)nc12	>77	11*	4%
OC[C@@H]1O[C@@H](n2cnc3cncnc32)[C@@H](O)[C@H]1O	·	·	2%
CCOC(=O)CC(=O)Nc1ccccc1C(=O)O	·	·	2%
Cc1ccc(S(=O)(=O)NC(=O)OC23COCN2COC3)cc1	·	·	3%[11.4 µM]
CCNc1ncc2nc(-c3ccccc3)c(=O)n(Cc3cccc(OC)c3)c2n1	·	·	-1%[11.4 µM]
O=C(C[C@@H]1C=Cc2ccccc2N1C(=O)c1ccccc1)c1ccccc1	·	·	2%[11.4 µM]
N#Cc1nc(-c2ccc(OCc3ccccc3)cc2)oc1NCCN1CCOCC1	i	4.5*	3%
